Beta cell apopt – beta cell apoptosis inhibition. 300,000 tested, 0.8% active. AID 435005. INS-1E cytokine-induced death, ATP luminescence, 48 h; percent of positive-control rescue, neutral wells zero. protection from apoptosis, % (test concentration not listed);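 active = Every replicate reaches about 75%, or at least half do and their mean reaches it too, limit read from the data; inconclusive = At least half of replicates reach the limit but their mean does not; inactive = Under half of replicates reach the limit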;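 also: 0% = cytokine-treated negative control wells and 100% = positive control rescue; higher means more ATP so stronger rescue from cytokine killing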
PAX8 inh HTS – lowers PAX8-driven luciferase in RMG-I cells | RMG-I TPO-luciferase reporter, SteadyGlo, 24 h | inhibition, % at 12.6 µM | 360,000 tested, 1.2% active;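 active = mean replicate inhibition at least 60% with every replicate also reaching 60%; inconclusive = only one of the two criteria is met; inactive = mean below 60% and not all replicates reaching 60%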;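 also: luciferase light reporting Pax8 driven TPO promoter activity; plate controls were median of neutral control wells for no effect and mitoxantrone controls for full effect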
Mdm2 MdmX PPI – human Mdm2/MdmX binding inhibition. O15151+Q00987. SaOS-2 split-luciferase Mdm2/MdmX complementation, luminescence. inhibition, % at 8 µM. 330,000 tested, 3% active. AID 485346;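 active = inhibition of at least 50% at 8 µM in the primary screen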
Shn3 inh set2 – inhibitors of Schnurri-3 3'UTR reporter in osteoblasts; 360,000 tested, 0.52% active; inhibition, % at 12.5 µM; Clone20 osteoblast Shn3 3'UTR firefly luciferase, 24 h; AID 588674;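 active = mean inhibition of at least 75% with every replicate also reaching 75%; inconclusive = mean inhibition at least 75% but some replicate below; inactive = mean inhibition below 75%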;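 also: 0% = median of neutral control wells and 100% = pilot-screen positive control compound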
CSC inhib – blocks cancer stem cells; cancer stem cell-like cells viability, luminescence; inhibition, % at 7.5 µM; 300,000 tested, 1.1% active; in the data active = inhibition above about 75%; inconclusive = no clear call, values can overlap the other calls; tested in HMLE shEcad cells
Gli-Sufu block – antagonists of Gli-Sufu signaling; Sufu-KO-LIGHT fibroblasts, Gli luciferase reporter luminescence; inhibition, % at 5 µM; 340,000 tested, 0.74% active; AID 588413;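 active = inhibition above about 55%, limit read from the data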;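 also: 0% = DMSO-treated cells and 100% = wells with medium but no cells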
Mdm2 MdmX conf – human Mdm2/MdmX binding inhibition, confirmed. shares compounds with Mdm2 MdmX PPI. luminescent assay. inhibition, % at 8 µM. 10,000 tested, 55% active. AID 489028; in the data active = inhibition above about 40%
FLuc counter – counter-screen for Mdm2/MdmX inhibitors: full-length luciferase; shares compounds with Mdm2 MdmX PPI; SaOS-2 full-length luciferase counterscreen, luminescence; inhibition, % at 8 µM; 6,200 tested, 77% active;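 active = mean inhibition at 8 µM reaching about 37%, which flags the compound as non-specific, limit read from the data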;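 also: p53-null SaOS-2 cells with luciferase driven by a doxycycline-inducible promoter; compound on cells about two nights before reading with doxycycline added after day one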
An asterisk follows results filed as active; ? = inconclusive; · = not tested or not shown. Hits are enriched below; roughly 4% of the tested compounds scored in any of these assays.

SMILES	Beta cell apopt	PAX8 inh HTS	Mdm2 MdmX PPI	Shn3 inh set2	CSC inhib	Gli-Sufu block	Mdm2 MdmX conf	others
CN(C)CCCNC(=O)C[C@H]1C[C@H](C(=O)N2CCCCC2)[C@@]2(CCc3ccccc3)c3[nH]c4ccc(Cl)cc4c3CCN2C1=O	·	-5.4	97.4*	6.8	·	-6.1	91.0*	FLuc counter=51.2*
CCOC(=O)[C@]12CCC=C1N(Cc1ccccc1)C(=O)[C@H](CC(=O)N1CCN(C(=O)c3ccco3)CC1)C2	·	44.8	·	·	·	·	·
Cc1ccc(-n2ncc3c(=O)n(CC(=O)N4CCN(c5ccccc5)CC4)cnc32)cc1	10.4	4.9	17.6	6.6	-12.1	5.5	·
COC(=O)c1ccc(COc2ccc(-c3nnn(CC(N)=O)n3)cc2)cc1	-0.9	-2.4	55.6*	-16.7	7.8	-30.0	11.4
O=C(N[C@@H]1CC[C@H](CCn2cc(C3(O)CCCC3)nn2)O[C@@H]1CO)C1CCCC1	·	12.3	·	·	·	·	·
COc1ccc(NC(=O)Nc2ccc3c(c2)C(=O)N([C@@H](C)CO)C[C@H](C)[C@@H](CN(C)Cc2ccc(Cl)c(Cl)c2)OCCCC[C@@H](C)O3)cc1	·	34.4	·	·	·	·	·
Cc1cc2oc3cc(NCCC4CCCN4C)ccc3c(=O)c2cc1C (stereo not given)	11.3	-91.3	82.2*	-181.0	103.0*	-17.6	-31.1
CCN(c1cccc(C)c1)S(=O)(=O)c1ccc(-c2cc(C)no2)s1	8.1	27.7	52.6*	18.1	57.7	21.7	53.4*	FLuc counter=69.4*
COc1ccc(-c2nn(-c3ccccc3)cc2C(=O)N2c3ccc(C)cc3C3CN(C)CCC32)cc1 (stereo not given)	14.7	24.4	53.9*	-11.9	·	·	35.5	FLuc counter=73.8*
CCCOc1ccc(-c2nc(N3CCN(C)CC3)c3ccccc3n2)cc1	7.5	-37.7	-58.8	-110.1	19.0	-57.0	·
C/C(=N\NC(=O)c1cc(C)nc2ccccc12)c1ccccn1	104.1*	25.7	76.3*	95.5*	95.8*	89.9*	66.7*	FLuc counter=36.4*
CSc1nc(SCC(=O)NCc2ccco2)c2c3c(sc2n1)COC(C)(C)C3	11.7	·	50.7*	-7.8	·	2.3	40.8*	FLuc counter=67.9*
C[C@H]1CN([C@@H](C)CO)C(=O)c2cccc(NC(=O)Nc3ccc4c(c3)OCO4)c2O[C@H]1CN(C)S(=O)(=O)c1ccc(F)cc1	·	-23.1	·	·	·	·	·
C[C@H]1CN([C@@H](C)CO)C(=O)Cc2cc(NC(=O)Nc3ccc4c(c3)OCO4)ccc2O[C@H]1CN(C)C(=O)Nc1cccc2ccccc12	·	-1.3	·	·	·	·	·
CCCNC(=O)C[C@@H]1C[C@H]2c3cc(NC(=O)Cc4ccncc4)ccc3O[C@H]2[C@H](CO)O1	·	-1.4	·	·	·	·	·
CSc1nc2sc(-c3ccccc3)cc2c(=O)n1N	59.9	·	68.2*	-40.1	31.4	-119.6	40.5*	FLuc counter=164.1*
COc1ccc(OC)c2sc(N(CCN(C)C)C(=O)/C=C/c3cccs3)nc12	30.1	78.9*	97.2*	?	17.7	6.7	100.1*	FLuc counter=0.2
CCOc1ccccc1-c1cc(C(=O)N/N=C/c2cccnc2)c2ccccc2n1	·	-0.8	-0.9	-4.9	·	3.9	·
COc1ccc(NC(=O)Nc2ccc3c(c2)CC(=O)N([C@@H](C)CO)C[C@H](C)[C@@H](CN(C)S(=O)(=O)c2ccc(OC)cc2)O3)cc1	·	-6.2	·	·	·	·	·
O=C(NCc1ccc2c(c1)OCO2)[C@@H]1[C@@H](CO)[C@@H]2Cn3c(cccc3=O)[C@H]1N2Cc1ccccc1	·	6.0	·	·	·	·	·
Cc1ccc(/C=C2\SC(=S)N(CCC(=O)N3CCOCC3)C2=O)cc1	-51.4	-8.7	56.8*	-84.0	22.4	-13.9	29.9
Cc1cccc(NC(=O)CSc2nc(C)c(CC(=O)c3ccc(Br)cc3)c(C)c2C#N)c1C	?	·	100.2*	48.6	35.8	-3.8	5.5
Nc1cccc(C(=O)OCC(=O)Nc2cccc3c2C(=O)c2ccccc2C3=O)c1	15.0	-22.2	-4.8	-5.5	43.8	-28.2	·
C[C@H]1CN([C@@H](C)CO)C(=O)c2cccc(NC(=O)Nc3ccccc3)c2O[C@H]1CN(C)C(=O)NC1CCCCC1	·	4.1	·	·	·	·	·
CCN1C(=O)c2cccc3c(Cl)ccc1c23	·	26.4	50.4*	-6.7	-19.3	6.3	-5.2
SMILES	Beta cell apopt	PAX8 inh HTS	Mdm2 MdmX PPI	Shn3 inh set2	CSC inhib	Gli-Sufu block	Mdm2 MdmX conf	others
C[C@@H]1CN([C@@H](C)CO)C(=O)c2cc(NC(=O)c3ccccc3)ccc2O[C@@H](C)CCCCO[C@@H]1CN(C)S(=O)(=O)c1ccc(Cl)cc1	·	21.0	·	·	·	·	·
O=C(CCS(=O)(=O)c1ccccc1)N(CCCN1CCOCC1)c1nc2c(F)cccc2s1	-19.6	-7.1	78.9*	43.9	·	-7.5	58.5*	FLuc counter=38.0*
O=C(c1ccncc1)N1C[C@@H]2[C@H](c3ccccc31)[C@@H](CO)N2C(=O)Nc1ccccc1Cl	·	-3.7	·	·	·	·	·
COc1ccc(N2CCN(C(=O)Cn3cnc4c(cnn4-c4ccc(C)cc4)c3=O)CC2)cc1	-4.8	-9.4	61.2*	30.5	-28.5	5.2	-6.8
O=C(Nc1ccc(S(=O)(=O)NC2=NCCCCC2)cc1)c1ccc(Cl)c([N+](=O)[O-])c1	-2.5	14.8	40.0	8.5	-21.3	1.1	·
COc1ccccc1N1CCN(c2ccnc3cc(Cl)ccc23)CC1	37.7	18.6	56.0*	20.1	-13.9	14.1	64.0*	FLuc counter=54.9*
Cc1ccc(C(=O)O/N=C(\N)Cc2cccs2)c(Cl)c1	·	·	100.4*	-82.0	·	-102.9	23.9
C[C@@H]1CN([C@H](C)CO)C(=O)c2cccc(NS(=O)(=O)c3cccs3)c2O[C@@H]1CN(C)S(=O)(=O)c1ccc(Cl)cc1	·	-12.0	·	·	·	·	·
Cc1ccc(S(=O)(=O)c2ncccc2[N+](=O)[O-])cc1	50.5	108.8*	89.8*	95.8*	47.5	-0.6	76.7*	FLuc counter=52.3*
O=C(N[C@@H](Cc1ccccc1)C(=O)CCl)OCc1ccccc1	-14.5	49.7	95.8*	16.8	42.3	8.9	84.7*	FLuc counter=20.2
Cc1ccc(-c2csc3ncnc(N4CCN(S(=O)(=O)c5cccs5)CC4)c23)cc1	18.8	·	50.8*	10.0	·	8.8	18.1
CO[C@H]1CN(C)C(=O)c2ccc(NC(=O)Cc3ccccc3)cc2OC[C@H](C)N(C(=O)c2ccccc2F)C[C@H]1C	·	-0.4	·	·	·	·	·
COC(=O)[C@@]1(Cc2ccccc2)[C@H]2C(=O)N(Cc3ccccc3)C(=O)[C@H]2[C@H]2CN=C(SCc3ccccc3)N21	·	20.5	88.8*	33.8	·	7.2	85.5*	FLuc counter=34.6
C[C@@H]1CN([C@@H](C)CO)C(=O)c2cc(NC(=O)CCC(F)(F)F)ccc2O[C@@H](C)CCCCO[C@@H]1CN(C)C	·	-23.6	·	·	·	·	·
Cc1ccccc1OCc1nc2ccccc2c(=O)n1/N=C/c1cn[nH]c1-c1ccc(Br)cc1	7.5	13.4	69.2*	-35.5	27.7	0.9	23.8
CCCNC(=O)N1C[C@H]2[C@@H](c3ccccc31)[C@H](CO)N2C(=O)NCCC	·	-1.6	·	·	·	·	·

From PubChem
